This is an account of results in PubChem BioAssay (NCI).

The structures appear in SMILES notation. Compounds without any hit were thinned out: in the full panel of roughly 79,000, 15% have a hit. Unmarked numbers belong to inactive results. The source made the active and inactive calls. No stated cut-off is given here; in the data, active means growth inhibition above about 70%; inactive means the rest.

A short description of experiment [1]: NCI Yeast Anticancer Drug Screen. Data for the rad50 strain (AID 155).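 Further: 0% = growth of vehicle-only cultures of the same strain.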 The note with it: S. cerevisiae rad50 strain growth inhibition; at 50.0 µM; stronger effect = higher value. Put shortly: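 Genetically altered yeast (DNA repair pathway); compound treatment; growth inhibition vs vehicle ctrl.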
The nature of experiment [2]: NCI Yeast Anticancer Drug Screen. Data for the mec2-1 strain (AID 157). The note with it: S. cerevisiae mec2-1 strain, at 50.0 µM, stronger effect = higher value. The method in brief: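 Readout is yeast growth inhibition, normalised to vehicle-treated controls, in the mec2-1 strain exposed to compound.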
Experiment [3] in a line: NCI Yeast Anticancer Drug Screen. Data for the sgs1 mgt1 strain (AID 161).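 Further: 0% = growth of cultures given vehicle only.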 The note with it: S. cerevisiae sgs1 mgt1 strain, at 50.0 µM, stronger effect = higher value. The method in brief: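 This yeast growth screen uses a strain with defined DNA-repair lesions; compound-treated growth is compared with vehicle-treated growth.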
Experiment [4] can be described thus: NCI Yeast Anticancer Drug Screen. Data for the cln2 rad14 strain (AID 165).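 Further: 0% = growth equal to vehicle treated cultures.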 The note with it: S. cerevisiae cln2 rad14 strain, at 50.0 µM, stronger effect = higher value. Put shortly: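 Relative to vehicle controls, growth inhibition of compound-treated cln2 rad14 yeast was recorded.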
Experiment [5] in a line: NCI Yeast Anticancer Drug Screen. Data for the bub3 strain (AID 167). The note with it: S. cerevisiae bub3 mutant strain, at 50.0 µM, stronger effect = higher value. The method in brief: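 Yeast carrying a defined mutation is treated with each compound, and growth is compared with that of vehicle-exposed cells to give inhibition.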
A short description of experiment [6]: NCI Yeast Anticancer Drug Screen. Data for the mlh1 rad18 strain (AID 175). The note with it: S. cerevisiae mlh1 rad18 strain growth inhibition; at 50.0 µM; stronger effect = higher value. Put shortly:
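Test agents were incubated with a yeast strain of defined genotype (DNA damage repair defect). Inhibition of growth was derived by comparison with vehicle-exposed cultures.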

`O=C(CCCN1CC=C(n2c(=O)[nH]c3ccccc32)CC1)c1cccs1`: the growth inhibition was 50.6% in experiment [1]; 29.2% in experiment [2]; 32.4% in experiment [3]; 19.9% in experiment [4]; 33.1% in experiment [5]; 42.8% in experiment [6].

In the case of `O=C(NN1C(=O)C(Cl)C1c1ccccc1O)c1ccccc1O` (stereo unspecified), the growth inhibition in experiment [1] is -5.85%; in experiment [2], -26.5%; in experiment [3], -15.6%; in experiment [4], -15.1%; in experiment [5], -16.6%; in experiment [6] it was -29.4%.

With `Cc1ccc(C(=O)OC(C)C)cc1N=NN(C)C`, the growth inhibition is 32.4% in experiment [1]; -11.4% in experiment [2]; 11.1% in experiment [3]; 27.1% in experiment [4]; 6.45% in experiment [5]; -15.9% in experiment [6].

In the case of `Cc1cc[n+](CC(=O)CC(O)(C(F)(F)F)C(F)(F)F)cc1`, the growth inhibition in experiment [1] is -9%; in experiment [2], 5.7%; in experiment [3], 15.2%; in experiment [4], -4.1%; in experiment [5], -6.95%; in experiment [6], -1.6%.

Consider `NC(=O)N/N=C1/CCC(O)CC1CC(=O)O` (stereo unspecified), for which the growth inhibition is -7.85% in experiment [1]; -4.75% in experiment [2]; -7.05% in experiment [3]; 12.7% in experiment [4]; -57.9% in experiment [5]; -2.95% in experiment [6].

As for `CCC(=O)N1CCN(C(=O)CC)CC1`, the growth inhibition was 6.4% in experiment [1]; -2.45% in experiment [2]; -5.25% in experiment [3]; -12.8% in experiment [4]; 1.95% in experiment [5]; -2.25% in experiment [6].

Turning to `c1ccc2c(c1)cnc1c3ccccc3ccc21`, the growth inhibition in experiment [1] is 10.1%; in experiment [2], -7.85%; in experiment [3], -8.6%; in experiment [4], -21.9%; in experiment [5] it was 6.85%; in experiment [6], -0.5%.

Turning to `CC1CC(=O)Nc2ccccc2N1C(=O)C1CC1` (stereo unspecified), the growth inhibition in experiment [1] is -8.15%; in experiment [2] it was -33.4%; in experiment [3] it was -2.75%; in experiment [4], 2.7%; in experiment [5], -11.6%; in experiment [6], -1.85%.

For `OCCCCCCN=Cc1ccccc1O.OCCCCCCN=Cc1ccccc1O.[Cu]`, the growth inhibition in experiment [1] was 47.9%; in experiment [2], -1.2%; in experiment [3], 72.2% (active); in experiment [4], -48.2%; in experiment [5], 4.25%; in experiment [6], 14.8%.

`COc1cc(C(=O)n2ncc(C(C)=O)c2C)cc(OC)c1OC`: the growth inhibition in experiment [1] is -3.75%; in experiment [2], -17.5%; in experiment [3] it was 12.9%; in experiment [4], 10.9%; in experiment [5], 0.3%; in experiment [6], 8.45%.

`O=C(NCc1ccccc1)C(O)c1ccccc1` (stereo unspecified): the growth inhibition in experiment [1] is 25.2%; in experiment [2], 4.8%; in experiment [3] it was -1.25%; in experiment [4], 0.6%; in experiment [5], 8.2%; in experiment [6], 12.7%.

With `COc1ccccc1-c1cc(=O)c2cc(C)c(C)c(C(=O)O)c2o1`, the growth inhibition is 7.05% in experiment [1]; 3.95% in experiment [2]; 18.6% in experiment [3]; 29.7% in experiment [4]; 7.35% in experiment [5]; 11.8% in experiment [6].

For the compound `Cc1nc2ccccc2nc1CCO`, the growth inhibition in experiment [1] was -12.7%; in experiment [2] it was -0.15%; in experiment [3], -3.85%; in experiment [4], -24.2%; in experiment [5], -24.8%; in experiment [6] it was -8.8%.

For `COc1cc(OC)c(NC(=O)NC(C)(C)C)cc1Cl`, the growth inhibition in experiment [1] is -3.35%; in experiment [2] it was 9.4%; in experiment [3], 17.1%; in experiment [4], -2.5%; in experiment [5], 18.6%; in experiment [6], 23.4%.

As for `COc1cc(C2=N/C(=C\c3cccc([N+](=O)[O-])c3)C(=O)O2)cc(OC)c1OC`, the growth inhibition was -0.45% in experiment [1]; -7.25% in experiment [2]; 11.6% in experiment [3]; -8.05% in experiment [4]; -0.2% in experiment [5]; -22.5% in experiment [6].

As to `COc1cc(/C=C(\C#N)c2ccccc2)cc(OC)c1`, the growth inhibition in experiment [1] is 43.8%; in experiment [2], -13.5%; in experiment [3] it was -9.6%; in experiment [4], -9.8%; in experiment [5], 17.4%; in experiment [6], -28.9%.

As for `Oc1ccccc1C=NCCN(CCN=Cc1ccccc1O)c1ccccc1`, the growth inhibition in experiment [1] is 21.1%; in experiment [2], 7.1%; in experiment [3] it was 26.1%; in experiment [4], 12.8%; in experiment [5], 8.9%; in experiment [6], 32.5%.

For the compound `COC(=O)CSSCc1ccccc1`, the growth inhibition in experiment [1] is 3.5%; in experiment [2] it was 1.5%; in experiment [3] it was 3.65%; in experiment [4] it was -26.1%; in experiment [5], -28.1%; in experiment [6] it was 6.35%.

Turning to `Clc1ccc(-c2nnc3n2NC(c2ccccc2)S3)c(Cl)c1` (stereo unspecified), the growth inhibition in experiment [1] was 2.7%; in experiment [2], -26%; in experiment [3], -13.8%; in experiment [4], 10.8%; in experiment [5], -18.9%; in experiment [6], -27.6%.

Take `CCC(CC)(SC(C)C(N)=O)C(C)=O` (stereo unspecified): the growth inhibition in experiment [1] is 0.35%; in experiment [2], 7.4%; in experiment [3], -16.3%; in experiment [4], -11.3%; in experiment [5] it was 5.75%; in experiment [6] it was 0.6%.

As to `NC(=O)CCN(CCC(N)=O)CCC(N)=O`, the growth inhibition is -9.25% in experiment [1]; 7.1% in experiment [2]; -3.3% in experiment [3]; -24.9% in experiment [4]; -4.15% in experiment [5]; -12.9% in experiment [6].
